Data from PubChem BioAssay AID1159580 (chemical genetic matrix, 2015).
The whole screen tested about 5,500 compounds, of which about 2,000 (36%) were called active. Another 18% or so got no clear call; they are omitted. No stated cut-off is given here; in the data, active means normalized growth mostly below about 0.91 (no sharp cut-off); inconclusive means no clear call, values can overlap the other calls; inactive means mostly above about 0.92. This is one part of the list.

Experiment: chemical genetic growth profiling, strain panel (AID 1159580);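 further: tested at 20 µM; growth read once vehicle control cultures reached saturation at 30 °C; 1 = growth at the plate median or of vehicle wells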
Details: growth OD
[1] = S. cerevisiae deletion strains, locus YAL013W, strain DEP1, stronger effect = lower value
[2] = S. cerevisiae deletion strains, locus YBR229C, strain ROT2, stronger effect = lower value
[3] = S. cerevisiae deletion strains, locus YDL101C, strain DUN1, stronger effect = lower value
[4] = S. cerevisiae deletion strains, locus YDL134C, strain PPH21, stronger effect = lower value
[5] = S. cerevisiae deletion strains, locus YDR150W, strain NUM1, stronger effect = lower value
[6] = S. cerevisiae deletion strains, locus YEL061C, strain CIN8, stronger effect = lower value
[7] = S. cerevisiae deletion strains, locus YGR078C, strain PAC10, stronger effect = lower value
[8] = S. cerevisiae deletion strains, locus YHR030C, strain SLT2, stronger effect = lower value
[9] = S. cerevisiae deletion strains, locus YHR087W, strain rtc3, stronger effect = lower value
[10] = S. cerevisiae deletion strains, locus YJR043C, strain POL32, stronger effect = lower value
[11] = S. cerevisiae deletion strains, locus YJR075W, strain HOC1, stronger effect = lower value
[12] = S. cerevisiae deletion strains, locus YLR039C, strain RIC1, stronger effect = lower value
[13] = S. cerevisiae deletion strains, locus YLR058C, strain SHM2 (second series), stronger effect = lower value
[14] = S. cerevisiae deletion strains, locus YLR085C, strain ARP6, stronger effect = lower value
[15] = S. cerevisiae deletion strains, locus YLR262C, strain YPT6, stronger effect = lower value
[16] = S. cerevisiae deletion strains, locus YML094W, strain GIM5, stronger effect = lower value
[17] = S. cerevisiae deletion strains, locus YMR219W, strain ESC1, stronger effect = lower value
[18] = S. cerevisiae deletion strains, locus YMR263W, strain SAP30, stronger effect = lower value
[19] = S. cerevisiae deletion strains, locus YNL153C, strain GIM3, stronger effect = lower value
[20] = S. cerevisiae deletion strains, locus YNL298W, strain CLA4 (second series), stronger effect = lower value
[21] = S. cerevisiae deletion strains, locus YNL322C, strain KRE1, stronger effect = lower value
[22] = S. cerevisiae deletion strains, locus YNR030W, strain Alg12, stronger effect = lower value
[23] = S. cerevisiae deletion strains, locus YPL055C, strain LGE1, stronger effect = lower value
[24] = S. cerevisiae deletion strains, locus YPL241C, strain CIN2, stronger effect = lower value
[25] = S. cerevisiae deletion strains, locus YPR135W, strain CTF4, stronger effect = lower value

Measured: normalized growth

O=[N+]([O-])c1cc(Cl)ccc1S(=O)(=O)c1ccccc1
inactive: [1] 0.987 | [2] 0.996 | S. cerevisiae deletion strains, locus YCL061C, strain MRC1, stronger effect = lower value 0.994 | [3] 0.98 | [4] 0.999 | [5] 0.97 | [6] 0.969 | [7] 0.993 | S. cerevisiae deletion strains, locus YGR229C, strain SMI1, stronger effect = lower value 0.98 | [8] 0.836 | [9] 1.02 | [10] 0.978 | [11] 0.995 | [13] 0.996 | [14] 0.796 | [16] 0.933 | [17] 0.998 | [18] 0.996 | S. cerevisiae deletion strains, locus YMR307W, strain GAS1, stronger effect = lower value 0.829 | [19] 0.985 | [20] 0.955 | [21] 0.987 | [22] 0.974 | [23] 0.996 | [24] 0.958 | [25] 0.803
active: [12] 0.634 | [15] 0.705

O=[N+]([O-])c1ccc(S(=O)(=O)c2ccc(Cl)cc2)cc1O
active: [1] 0.82 | [2] 0.766 | [3] 0.715 | [7] 0.81 | [9] 0.692 | [10] 0.832 | [11] 0.64 | [12] 0.723 | [13] 0.822 | [15] 0.639 | [17] 0.797 | [18] 0.814 | [19] 0.846 | [21] 0.86 | [23] 0.709
inactive: [4] 0.938 | [5] 0.811 | [6] 0.924 | [8] 0.954 | S. cerevisiae deletion strains, locus YKL190W, strain CNB1, stronger effect = lower value 0.978 | [14] 0.947 | [16] 0.94 | [20] 0.915 | [22] 0.94 | [24] 0.934 | [25] 0.99 | S. cerevisiae strains, strain wild type, stronger effect = lower value 0.952
